Bioassay records deposited in PubChem by National Center for Advancing Translational Sciences (NCATS).
Caspase-7 inhib: allosteric or competitive inhibitors of human caspase-7; AID 889; 0.02% of 75,000 active; Potency, µM (series often up to 57.5 µM), without a hit: top-dose activity change, negative = inhibition, actives largely listed as inhibitors; P55210; recombinant caspase-7, Ac-DEVD-AFC fluorescence rate; active means well fitted inhibition curve with a large enough effect in the main read-out, with a control signal flat, not every such curve was filed as active; inconclusive means small, poorly fitted or top-dose-only effect, or a change in a side signal; further: % of control where 0% means no effect
Casp1 inh: caspase-1 (human) inhibition, allosteric or competitive | AID 900 | Caspase-1 enzyme, Ac-WEHD-AFC fluorogenic rate | Potency, µM (top dose mostly 57.5 µM), for the others: top-dose activity change, negative = inhibition, most hits filed as inhibitors | 0.03% of 75,000 active | P29466;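 further: plate controls were vehicle for no effect and no substrate for full effect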
Target sequence (P29466 120-297 limits assumed): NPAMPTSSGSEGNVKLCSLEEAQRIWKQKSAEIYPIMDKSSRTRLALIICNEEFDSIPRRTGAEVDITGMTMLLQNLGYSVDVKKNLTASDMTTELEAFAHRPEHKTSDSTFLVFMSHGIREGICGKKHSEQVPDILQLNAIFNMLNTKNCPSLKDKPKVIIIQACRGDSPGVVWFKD
Target sequence (P29466 317-404 limits assumed): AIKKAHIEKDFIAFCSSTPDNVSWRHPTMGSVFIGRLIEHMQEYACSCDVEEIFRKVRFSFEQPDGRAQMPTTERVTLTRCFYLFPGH
TSHR ag: agonists of human thyroid stimulating hormone receptor | 0.48% of 73,000 active | Potency, µM (highest dose often 57.1 µM), without a hit: at the top dose activation, hits mostly activators | HEK293-CNG-TSHR cells (CNG channel as cAMP sensor), membrane potential dye, cAMP | AID 926; active means well fitted activation curve with a large enough effect in the main read-out, with a control signal flat, not every such curve was filed as active; inconclusive means small, poorly fitted or top-dose-only effect, or a change in a side signal; inactive means no such curve, though single readings can be large or run the other way; % of control where 0% means no effect;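 further: the control signal comes from parental cells without the receptor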
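HEK 293 cells stably expressing TSHR and a modified CNG channel, with CNG-only parental cells as counterscreen, were preloaded 60 min at room temperature with membrane potential dye containing 100 uM RO 20-1724. Compound exposure was 30 min, and depolarization was read as fluorescence at 590 nm.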
HEK293 cAMP ctrl: counter-screen for TSHR agonists: cAMP increase in parental HEK293 | 2.5% of 73,000 active | Potency, µM (top dose mostly 57.1 µM), inactives show top-dose activation, actives largely listed as activators | AID 938 | parental HEK293 CNG cAMP sensor, membrane potential fluorescence; further: % of control where 0% means no effect; nearly all actives have a fitted effect of over 55% in size
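Parental HEK 293 cells stably expressing a modified CNG channel (no TSHR) report cAMP rise as membrane depolarization. Membrane potential dye with 100 uM RO 20-1724 was loaded for 60 min at room temperature, then compound added for 30 min; fluorescence read at 590 nm.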
* marks the source's active call; other numbers are inactive results; ? = inconclusive; · = no result shown; [ ] = another dose, or the depositor's remark. An excerpt weighted towards active compounds, which were near 2.6% of everything screened. Unless noted, the call rests on the fitted dose curve; in most records, active means well fitted curve in the direction sought with a large enough effect; inconclusive means small, poorly fitted or top-dose-only effect, or another doubt; inactive means no such curve, though single readings can be large; an effect the other way counts as inactive or inconclusive. Potency means the concentration at half of the fitted maximal effect.

SMILES	Caspase-7 inhib	Casp1 inh	TSHR ag	HEK293 cAMP ctrl
Cc1ccc(C(=O)NC2CCCCCC2)o1	-0.7%	1.1%	-12.0%	6.1%
CCOC(=O)c1ccccc1NC(=O)CSc1nc2ccccc2o1	-2.2%	-4.9%	?	25.1µM*
O=C(CN1CCCN(Cc2ccc(F)cc2Cl)C1=O)NCc1ccccc1	-2.2%	1.0%	25.1µM*	8.9%
CN(C)Cc1cc(O)c(O)c(CN(C)C)c1	-1.4%[11.5 µM]	-2.1%[11.5 µM]	1.4%[11.4 µM]	12.5%[11.4 µM]
COC(=O)c1ccc(OC)c(CSc2nnc(COc3ccccc3)o2)c1	-6.4%	-8.9%	?	12.6µM*
CCOC(=O)C1C(=O)CC(C)(O)C(C(=O)OCC)C1/C=C/c1ccccc1 (stereo not given)	0.3%	0.2%	?	5.01µM*
CCOC(=O)C1=C(N)OC2=C(C(=O)CC(C)(C)C2)C1c1ccoc1 (stereo not given)	0.0%	-1.6%	?	12.6µM*
CC(C)C=O	-0.3%	0.5%	3.5%	7.1%
Cc1noc(C)c1CSc1nc2ccccc2n1C	0.8%	0.2%	1.2%	2.9%
CO[C@@H]1CC[C@@]2(C)[C@@H](CC[C@@]3(C)[C@H]2CC=C2[C@H]4CC(C)(C)[C@H](O)[C@@H](OC(C)=O)[C@]4(CO)[C@H](O)C[C@]23C)[C@@]1(C)CO (tested in a mixture with another compound)	0.2%[25.7 µM]	-2.0%[25.7 µM]	15.8µM*	1.9%[25.6 µM]
CSCCC(Nc1ncnc2ccc(Br)cc12)C(=O)O (stereo not given)	2.3%	-1.0%	?	2µM*
COc1ccc(OC)c(S(=O)(=O)N2CCCCCC2)c1	1.6%	-2.3%	-0.1%	22.9%
CCN1c2ccccc2-c2nc3ccccc3n2C1c1ccncc1 (stereo not given)	-12.6%	-14.5%	?	20µM*
CCCn1c(=O)c2ccccc2n2c(SCCOc3ccc(C)cc3)nnc12	-0.7%	-5.6%	?	20µM*
COC(=O)N1CCC2(CCCN(C(=O)Nc3cccc(F)c3)C2)CC1	0.5%	-2.3%	1.4%	-4.2%
COc1ccc(-c2nnc(COc3ccc4ccccc4c3)o2)cc1OC	-2.9%	-5.0%	?	3.98µM*
COC(=O)[C@@H]1C[C@H]1[C@@H](NS(=O)(=O)c1ccccc1)c1ccccc1	1.1%	0.7%	25.4%	10.0%
CCC/C=C(\CCC)C(NC(=O)c1ccc(C(F)(F)F)cc1)c1ccccc1 (stereo not given)	2.3%	-0.2%	?	15.8µM*
C=CC[C@@H]1C=C[C@H](O/N=C(\C)CCN2CCc3nc(-c4ccccc4)c(-c4ccccc4)cc3C2)[C@H](CO)O1	-1.4%[11.5 µM]	-1.0%[11.5 µM]	6.3%[11.4 µM]	26.8%[11.4 µM]
Cc1nc2sc3c(c2c(=O)n1/N=C/c1ccco1)CCCC3	-0.3%	-0.4%	?	25.1µM*
Cc1ccccc1Cc1c(C)nc2c(C(=O)N3CCN(Cc4ccc5c(c4)OCO5)CC3)cnn2c1C	1.0%	-0.5%	?	20µM*
O=c1[nH]c(CSc2nnc(-c3ccncc3)n2Cc2ccco2)nc2ccccc12	-1.3%	-2.9%	0.6%	0.8%
COC(=O)c1ccc(Oc2nc(NC(C)C)nc(N(C)C)n2)cc1	-0.5%	-0.4%	10.4%	21.0%
CCc1ccc(N/C(SC)=C(/C#N)C(N)=O)cc1	-0.8%	0.4%	-1.3%	24.0%
Cn1nc(-c2ccc(N3CCOCC3)c(NC(=O)COc3ccccc3)c2)c2ccccc2c1=O	0.4%	0.6%	10µM*	9.8%
SMILES	Caspase-7 inhib	Casp1 inh	TSHR ag	HEK293 cAMP ctrl
CC1(C)Cc2cccc(OCC(=O)O)c2O1	1.7%	-0.8%	4.2%	-2.4%
NC(=S)NNC(N)=S	-0.4%	-1.4%	6.0%	0.4%
CN1CCN(c2ncc3nc(-c4cn(C)c5ccccc45)c(=O)n(-c4ccccc4)c3n2)CC1	?	·	0.8%	2.0%
CO[C@H]1COC(=O)[C@H]2CCCN2C(=O)C/C=C\[C@@H](C)[C@H](OC)COC(=O)C/C=C\[C@@H]1C	0.0%[11.5 µM]	-3.0%[11.5 µM]	1.6%[11.4 µM]	3.2%[11.4 µM]
COc1ccccc1-c1cc(N(C)Cc2ccco2)ncn1	-3.6%	-1.3%	·	27.6%
O=C(CSc1nc(-c2ccccc2)nc2c1CCCC2)N1CCOCC1	0.8%	-1.9%	12.6µM*	23.0%
O=C(Nc1cccc(Cl)c1N1CCCC1)c1cc2ccccc2o1	0.1%	-1.8%	?	25.1µM*
Cc1oc(-c2ccc(F)cc2)cc1-c1nn2c(-c3ccoc3C)nnc2s1	-26.2%	-4.8%	?	15.8µM*
